# In PMC4336329 (PLoS ONE, 2015):
# In all, about 310,000 compounds went through this assay and about 14,000 (4.5%) showed an effect of 50% or more. Effects have a minus sign here. Only a selection was taken, and strong results are over-represented in it overall.
# Molecular target: human ether-à-go-go-related gene (hERG) potassium channel (human, UniProt Q12809)
# Assay: primary screen, population patch clamp on CHO cells stably expressing hERG; higher = less effect of the substance
# 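Note: peak tail current of the secondary pulse compared with the same well before compound.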
# human ether-à-go-go-related gene (hERG) potassium channel, sequence (Q12809 whole entry, looked up): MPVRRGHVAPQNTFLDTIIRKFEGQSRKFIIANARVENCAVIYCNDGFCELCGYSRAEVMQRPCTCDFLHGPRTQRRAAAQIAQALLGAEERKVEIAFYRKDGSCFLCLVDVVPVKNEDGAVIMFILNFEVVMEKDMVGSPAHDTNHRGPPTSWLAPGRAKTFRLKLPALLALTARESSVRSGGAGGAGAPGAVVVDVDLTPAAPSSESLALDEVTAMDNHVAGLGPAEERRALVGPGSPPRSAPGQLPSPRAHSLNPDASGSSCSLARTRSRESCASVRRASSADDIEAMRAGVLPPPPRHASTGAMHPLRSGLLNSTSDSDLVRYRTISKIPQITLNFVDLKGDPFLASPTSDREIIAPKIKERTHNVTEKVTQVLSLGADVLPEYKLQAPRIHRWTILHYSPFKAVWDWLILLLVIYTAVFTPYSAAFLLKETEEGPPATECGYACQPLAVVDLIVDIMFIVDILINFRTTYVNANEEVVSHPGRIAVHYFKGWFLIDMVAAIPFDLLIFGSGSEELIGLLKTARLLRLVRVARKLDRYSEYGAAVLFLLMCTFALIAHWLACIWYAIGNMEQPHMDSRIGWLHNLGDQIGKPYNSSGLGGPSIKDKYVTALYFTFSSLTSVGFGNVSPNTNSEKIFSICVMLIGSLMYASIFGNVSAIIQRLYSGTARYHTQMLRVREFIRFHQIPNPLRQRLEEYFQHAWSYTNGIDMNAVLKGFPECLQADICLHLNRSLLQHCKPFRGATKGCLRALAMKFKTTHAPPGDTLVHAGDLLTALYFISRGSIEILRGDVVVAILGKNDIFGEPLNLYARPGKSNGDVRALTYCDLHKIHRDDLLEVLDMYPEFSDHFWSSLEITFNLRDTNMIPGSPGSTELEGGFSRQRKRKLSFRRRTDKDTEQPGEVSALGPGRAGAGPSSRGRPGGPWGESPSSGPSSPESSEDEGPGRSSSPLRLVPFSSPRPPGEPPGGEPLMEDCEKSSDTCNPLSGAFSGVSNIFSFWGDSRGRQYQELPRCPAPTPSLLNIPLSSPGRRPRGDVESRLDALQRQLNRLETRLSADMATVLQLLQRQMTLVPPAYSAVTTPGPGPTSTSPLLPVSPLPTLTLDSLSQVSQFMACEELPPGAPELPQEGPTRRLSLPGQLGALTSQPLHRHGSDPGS
row,Compound,"hERG current change (%, negative = inhibition) at 10uM [%]"
1,CSc1ccc(-c2sc(Nc3ccccc3)n[n+]2-c2ccc(F)cc2)cc1.[Cl-],1.55
2,COC(=O)c1cc2c(N)c(C(=O)c3ccccc3)sc2nc1C(OC)OC,0.631
3,CN(c1ccc(C(=O)N2CCCCCC2)cc1)S(=O)(=O)c1ccc(Cl)cc1,-63
4,Cc1cccc(NC(=O)N(Cc2cc3cc(C)ccc3[nH]c2=O)CC2COCCO2)c1 (centres unmarked),6.43
5,CCN(C(=O)CN1CCOCC1)c1c(N)n(Cc2ccccc2)c(=O)[nH]c1=O,22.2
6,CCN(CC)S(=O)(=O)c1ccc2oc(Nc3ccc(OC)cc3OC)nc2c1,9.24
7,Cc1nc2cc(C(F)(F)F)ccc2n1C1CCN(CC(=O)NC(C)(C)C)CC1,-19.4
8,CCN(CC)CCCn1c(=S)[nH]c2cc(Cl)ccc2c1=O,-68.7
9,CCn1c(C)cc(C(=O)CSc2nnnn2C2CCCC2)c1C,-53.5
10,Cc1nnc(NC(=O)c2ccc(S(=O)(=O)N3CC(C)OC(C)C3)cc2)o1 (centres unmarked),12.6
11,O=[N+]([O-])c1ccccc1CNCCCCO,-3.05
12,CCCc1ccc(C2=Nn3c(nnc3C(C)C)SC2)cc1,-6.25
13,CCN(CC)CCN(C(=O)CCOc1ccccc1)c1nc2c(F)cc(F)cc2s1.Cl,-8.13
14,O=C(CCCCn1c(=O)[nH]c2ccccc2c1=O)N1CCN(c2cccc(C(F)(F)F)c2)CC1,-56.1
15,CCO[C@@H]1OC(C(=O)N2CCN(Cc3ccc4c(c3)OCO4)CC2)=C[C@H](c2cn(C(C)=O)c3ccccc23)[C@H]1CCCO,-39.7
16,COc1ccc(C)cc1NC(=O)C1CCCN(S(=O)(=O)c2ccc3c(c2)CCCN3C(C)=O)C1 (centres unmarked),-2.38
17,CCCn1c(N2CCN(C)CC2)nc2c1c(=O)[nH]c(=O)n2C,-13.5
18,O=c1ccc(-c2ccc(S(=O)(=O)N3CCN(c4cccc(Cl)c4)CC3)o2)n[nH]1,10
19,CCOC(=O)C1(CCc2ccccc2)CCN(Cc2ccc(O)cc2)CC1,-83.4
20,Cc1cccc(C(=O)NNS(=O)(=O)c2ccc(F)cc2)c1,8.24
21,O=C(CNS(=O)(=O)c1ccc(F)cc1)N1CCCC1,12
22,COc1ccc(C(=O)N(C)Cc2cnn(Cc3ccccc3)c2)cc1S(=O)(=O)N1CCOCC1,-27
23,CCN1/C(=C\C=C2\C(=O)N(C)C(=S)N2C)Sc2ccccc21,24
24,Cc1ccc(N2CC(C(=O)N3CCC(C(=O)Nc4ccc(Br)cc4)CC3)CC2=O)cc1 (centres unmarked),-64.2
25,COc1cccc(OCC(=O)N2CCN(C)CC2)c1,-10.1

row,Compound,"hERG current change (%, negative = inhibition) at 10uM [%]"
1,CCOc1ccc(NC(=O)CSc2nc(=O)n(CCN3CCOCC3)c3c2CCCC3)cc1,-28.1
2,CCOC(=O)C1(CCc2ccccc2)CCN(Cc2ccc(C(=O)OC)cc2)CC1,-91.8
3,CCOc1ccc(CCNC(=O)CSCc2ccc(C)cc2)cc1OCC,-2.33
4,CC(CN1CCCCC1)OC(=O)/C=C/c1ccccc1.Cl (centres unmarked),-71
5,COc1ccc2c(=O)c3c(=O)n(-c4ccc(C)cc4)c(-c4ccccc4)nc3oc2c1,6.84
6,COc1ccc2nc(NC(=O)C(NS(=O)(=O)c3cccs3)C(C)C)sc2c1 (centres unmarked),8.73
7,CCn1c(NN)nc2sc3c(c2c1=O)CCC3,17.5
8,CC(C)NCCCCOc1ccc(Br)cc1Cl.O=C(O)C(=O)O,-64.6
9,CSCCC(NC(=O)c1ccccc1)C(=O)N(C)CC(=O)Nc1ccc(N2CCOCC2)cc1 (centres unmarked),5.72
10,Cc1oc(-c2cccs2)nc1CN1CCC(CO)(CCOc2ccccc2)CC1,-67
11,CCN1CCN(c2ccc(NC(=O)c3cc4ccccc4cc3OC)cc2C)CC1,-48.7
12,COc1cccc(-c2ccc(NC(=O)C3CCCN(Cc4cnn(C)c4)C3)cc2)c1 (centres unmarked),-37
13,CC1Sc2ccc(C(=O)NCc3cccc(C(F)(F)F)c3)cc2NC1=O (centres unmarked),-4.86
14,O=C(Nc1nc2ccccc2[nH]1)C1CCN(S(=O)(=O)c2cccs2)CC1,-0.923
15,CCCN1CCC(=O)N([C@H](CSc2ccc(C)cc2)c2ccccc2)CC1,-76
16,CCN(CC)CCn1c(OC)cc(=O)[nH]c1=O,17.6
17,CCCn1c(N2CCN(S(=O)(=O)Cc3ccccc3)CC2)nc2ccccc21,4.46
18,CC1=Nc2cc(C(=O)N3CCCC3)ccc2Sc2c(C)ccc(C)c21,-19.5
19,Cc1ccc(N(C(=O)c2ccc(S(=O)(=O)N3CCCC3)cc2)C2C=CS(=O)(=O)C2)cc1 (centres unmarked),-32.9
20,CC1CCCC(C)N1CCCNC(=O)Cn1cc2c(n1)CCCC2 (centres unmarked),-3.99
21,COc1ccc(S(=O)(=O)N2CCCC(C(=O)NCc3ccc(F)cc3)C2)cc1 (centres unmarked),6.39
22,Brc1nc(-c2ccccc2)nc(-c2ccccc2)c1Br,-5.38
23,CCOc1ccc(NC(=S)NC(=O)Cc2ccccc2)cc1,25.5
24,COc1cc(NS(=O)(=O)c2ccc(NC(=O)/C(=C\c3ccccc3OC)NC(=O)c3ccccc3)cc2)nc(OC)n1,26.5
25,O=C(CCCN1C(=O)c2ccccc2C1=O)Nc1ccc(S(=O)(=O)N2CCCCC2)cc1,-28.8
